Eight compounds from PubChem BioAssay (Tox21) can be followed below.

Several values for one entry are separate records, joined by “and”; a condition that tells them apart may be missing. Equal entries are not always repeated. Inconclusive results are not listed. Activity calls are given as the source filed them. Unless noted, the call rests on the fitted dose curve; in most records, active means well fitted curve in the direction sought with a large enough effect in the repeat runs; inconclusive means weak or mixed curves; inactive means no such curve, though single readings can be large; an effect the other way counts as inactive or inconclusive.

Experiment [1] is described as follows: qHTS assay for small molecule agonists of the p53 signaling pathway (AID 651631; calls by dose curve; further: nearly all actives have a fitted effect of over 15% in size). The method, boiled down:
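HCT-116 cells carrying a beta-lactamase reporter under p53 response elements were dosed with compound for 16 h at 37 °C. LiveBLAzer B/G FRET substrate was then added for 2 h at room temperature, and fluorescence intensity was read to detect pathway agonism.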

Experiment [2] is described as follows: qHTS assay for small molecule agonists of the p53 signaling pathway - cell viability (AID 651633; calls by dose curve; further: nearly all actives have a fitted effect of over 30% in size; further: potency means the concentration at half of the fitted maximal effect). In short, it runs like this: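 Viability counter-read: CellTiter-Glo luminescence (30 min, room temperature) in the same p53RE-bla plates. These plates had been exposed to compounds for 16 h at 37 C.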
On the technique in general: qHTS replaces the single test concentration by a dilution series.

Experiment [3] in a line: qHTS assay for small molecules that induce genotoxicity in human embryonic kidney cells expressing luciferase-tagged ATAD5 - cell viability (AID 651634; calls by dose curve; further: nearly all actives have a fitted effect of over 25% in size). The method, boiled down: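 HEK293T ATAD5-luc cells, 2,000/well; compound 15.5 hr, 37C/5% CO2; CellTiter-Fluor 30 min, 37C; fluorescence read.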
Experiment [4] is described as follows: qHTS assay for small molecule disruptors of the mitochondrial membrane potential - cell viability (AID 720634; calls by dose curve;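 further: human HepG2 liver cancer cells; series mostly up to about 83 µM; nearly all actives have a fitted effect of over 20% in size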). The method, boiled down:
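Luminescence from CellTiter-Glo (ATP content) gave viability in HepG2 cells, read in the same wells as the MMP dye assay after 1 hr compound exposure at 37 C.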

Experiment [5] in a line: qHTS assay for small molecule disruptors of the mitochondrial membrane potential (AID 720635). Further: potency means the concentration at half of the fitted maximal effect. The method, boiled down:
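Mitochondrial membrane potential tracked with Mito-MPS dye, red aggregates (ex 540/em 590 nm) against green monomers (ex 490/em 535 nm). Compound treatment 1 hr at 37C, dye 30 min in HepG2.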

Experiment [6] can be described thus: qHTS assay to test for compound auto fluorescence at 590 nm (red) in HepG2 cells (AID 720674). The method, boiled down: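 1 hr compound incubation on HepG2 cells, 37 C, 5% CO2; plate read ex 540 nm / em 590 nm; intensities reported as Rose Bengal sodium equivalents.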
Experiment [7] can be described thus: qHTS assay to test for compound auto fluorescence at 535 nm (green) in HepG2 cells (AID 720675).
The nature of experiment [8]: qHTS assay to test for compound auto fluorescence at 590 nm (red) in HEK293 cells (AID 720679). The method, boiled down:
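We plated HEK293 cells in 10% dialyzed FBS medium, let them adhere for 4-5 hr, then added 23 nL compound. Overnight at 37C and 5% CO2 preceded fluorescence measurement at 540/590nm.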

A short description of experiment [9]: qHTS assay to test for compound auto fluorescence at 535 nm (green) in HEK293 cells (AID 720680).
Experiment [10] is described as follows: qHTS assay to test for compound auto fluorescence at 460 nm (blue) in HEK293 cell free culture (AID 720681). In short, it runs like this:
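Blue fluorescence (Ex 405/Em 460 nm, triamterene-equivalent) was read immediately after pin transfer of compound or DMSO into medium (DMEM, 10% FBS) without cells.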

The nature of experiment [11]: qHTS assay to test for compound auto fluorescence at 535 nm (green) in HEK293 cell free culture (AID 720682). The method, boiled down:
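Green-label autofluorescence (485 nm excitation, 535 nm emission) measured on compound added to cell-free culture medium (DMEM, 10% FBS). Output is expressed relative to fluorescein.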

The nature of experiment [12]: qHTS assay to test for compound auto fluorescence at 590 nm (red) in HEK293 cell free culture (AID 720683). The method, boiled down: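 Red-channel autofluorescence of compounds in culture medium (DMEM, 10% FBS), no cells, measured at 540/590 nm. Rose Bengal sodium is the reference fluorophore for equivalence.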
Experiment [13] is described as follows: qHTS assay to test for compound auto fluorescence at 590 nm (red) in HepG2 cell free culture (AID 720684). In short, it runs like this: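 Cell-free; medium MEM + 10% FBS; compound or DMSO added by pintool; read Ex 540/Em 590 nm; Rose Bengal sodium as red reference fluorophore.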
A short description of experiment [14]: qHTS assay to test for compound auto fluorescence at 460 nm (blue) in HepG2 cell free culture (AID 720685). In short, it runs like this:
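Cell-free plates of MEM plus 10% FBS received 23 nL compound or DMSO vehicle; blue-channel (405/460 nm) intensity scored against triamterene as reference fluorophore.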

Experiment [15] is described as follows: qHTS assay to test for compound auto fluorescence at 535 nm (green) in HepG2 cell free culture (AID 720686).
Experiment [16] in a line: qHTS assay to test for compound auto fluorescence at 460 nm (blue) in HepG2 cells (AID 720687). The method, boiled down:
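Blue-channel autofluorescence (Ex/Em 405/460 nm, triamterene-equivalent) was measured after 1 hr compound exposure at 37 C, 5% CO2. Cells were HepG2, plated overnight at 37 C in MEM plus 10% FBS.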

Experiment [17] concerns the target Glucocorticoid receptor (Homo sapiens) (UniProt P04150). As to the kind of experiment: qHTS assay to identify small molecule agonists of the glucocorticoid receptor (GR) signaling pathway (AID 720691; active means well fitted activation curve with a large enough effect in the signal ratio in the repeat runs, not every such curve was filed as active; the % refers to the signal ratio). In short, it runs like this:
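HeLa GR-bla reporter line; cells pre-incubated 4 h, compound in DMSO 18 h at 37 C; LiveBLAzer B/G FRET substrate 2 h RT; fluorescence intensity read-out.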

Experiment [18] shares this target. Briefly: qHTS assay to identify small molecule antagonists of the glucocorticoid receptor (GR) signaling pathway (AID 720692; active means well fitted inhibition curve with a large enough effect in the signal ratio in the repeat runs, not every such curve was filed as active; the % refers to the signal ratio). The method, boiled down: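 Read-out: beta-lactamase FRET substrate fluorescence, 2 h at room temperature, in HeLa cells stably carrying a GRE-driven bla reporter. Compounds were co-incubated with 5 nM dexamethasone agonist (final) for 18 h at 37 C.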

A short description of experiment [19]: qHTS assay for small molecules that induce genotoxicity in human embryonic kidney cells expressing luciferase-tagged ATAD5 (AID 651632). Further: nearly all actives have a fitted effect of over 15% in size. In short, it runs like this:
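Luminescence read-out: after 16 hr compound exposure at 37C, ATAD5-luciferase HEK293T cells received Amplite, 30 min RT, then CCD imaging. A rise in signal marks genotoxic stress.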

Experiment [20] is described as follows: qHTS assay to test for compound auto fluorescence at 460 nm (blue) in HEK293 cells (AID 720678). The method, boiled down:
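Triamterene serves as the blue fluorophore standard. Compound signal at 405/460 nm is read in HEK293 wells (2,000 cells, 10% dialyzed FBS) after overnight treatment at 37C.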

Chain of Glucocorticoid receptor (Homo sapiens) (P04150 whole entry, looked up): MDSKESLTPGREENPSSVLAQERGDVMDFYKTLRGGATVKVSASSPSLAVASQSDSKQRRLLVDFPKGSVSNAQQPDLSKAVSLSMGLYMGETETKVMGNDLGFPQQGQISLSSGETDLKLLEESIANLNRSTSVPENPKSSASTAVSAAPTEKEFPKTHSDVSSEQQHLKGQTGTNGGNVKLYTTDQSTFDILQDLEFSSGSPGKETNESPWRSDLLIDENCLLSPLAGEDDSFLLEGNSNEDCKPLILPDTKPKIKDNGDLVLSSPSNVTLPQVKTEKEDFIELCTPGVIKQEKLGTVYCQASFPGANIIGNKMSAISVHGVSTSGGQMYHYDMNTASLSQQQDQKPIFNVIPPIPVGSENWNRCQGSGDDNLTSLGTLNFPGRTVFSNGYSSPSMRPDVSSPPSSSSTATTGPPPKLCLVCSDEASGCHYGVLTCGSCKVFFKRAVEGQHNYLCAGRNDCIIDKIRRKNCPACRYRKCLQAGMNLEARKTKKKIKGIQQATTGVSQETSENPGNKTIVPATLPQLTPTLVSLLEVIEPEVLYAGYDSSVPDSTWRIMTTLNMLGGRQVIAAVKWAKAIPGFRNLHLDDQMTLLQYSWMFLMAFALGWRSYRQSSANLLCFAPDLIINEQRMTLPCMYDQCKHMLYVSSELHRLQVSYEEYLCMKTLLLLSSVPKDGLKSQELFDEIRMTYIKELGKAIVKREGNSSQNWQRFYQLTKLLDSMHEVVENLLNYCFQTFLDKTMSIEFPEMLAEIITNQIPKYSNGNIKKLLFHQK

Turning to `CCNc1nc(NCC)nc(SC)n1`, the Potency result in [1], in experiment [2], in experiment [3], in [4], in experiment [5] and in experiment [17] was “inactive” in each case. The Potency result in experiment [18] was “inactive”. In addition, the compound was called inactive in experiment [6], in [7], in experiment [8], in experiment [9], in experiment [10] and in experiment [11]. In addition, the compound was classed as inactive in experiment [12], in experiment [13], in experiment [14], in experiment [15] and in [16].
Regarding `N#CN`, the outcome in experiment [19], in experiment [6], in experiment [7], in [20], in experiment [8] and in [9] was inactive. The result in experiment [10], in [11], in experiment [12], in experiment [14], in experiment [15] and in experiment [16] was inactive. Moreover, the Potency entry in experiment [2], in experiment [3], in experiment [4], in experiment [5], in experiment [17] and in [18] was “inactive” throughout.
`ClC1=C(Cl)C2(Cl)C(CBr)CC1(Cl)C2(Cl)Cl` (stereo unspecified): the call in experiment [19], in experiment [6], in experiment [7], in [20], in experiment [8] and in experiment [9] was inactive. In addition, the compound was classed as inactive in experiment [10], in [11], in experiment [12], in experiment [14], in experiment [15] and in [16]. The Potency in [2] is 26.6 µM (active) and 61.1 µM (active); in experiment [5], 27.3 µM (active). Besides, the Potency result in experiment [3], in experiment [4], in experiment [17] and in experiment [18] was “inactive” in each case.
`CCCCCCCCSC(=O)Oc1cc(Cl)nnc1-c1ccccc1`: the Potency result in experiment [1], in [2], in experiment [3] and in experiment [4] was “inactive” throughout. Further, the Potency in experiment [5] was 30.6 µM (active). The outcome in experiment [6], in experiment [7], in experiment [8], in [9], in experiment [10] and in [11] was inactive. The result in [12], in experiment [13], in experiment [14], in [15] and in [16] was inactive.
As to `NC(=O)OCCCc1ccccc1`, the Potency entry in experiment [1], in experiment [2], in experiment [3], in [4], in experiment [5] and in [17] was “inactive” in each case. Further, in experiment [18], the Potency result was “inactive”. For the same compound, the call in experiment [6], in [7], in [20], in experiment [8], in experiment [9] and in experiment [10] was inactive. Besides, the call in experiment [11], in [12] and in experiment [14] was inactive.
With `COc1cc(CC(C)N)cc(OC)c1OC` (stereo unspecified), the compound was classed as inactive in experiment [19], in experiment [6], in experiment [7], in [20], in experiment [8] and in experiment [9]. Besides, the outcome in experiment [10], in experiment [11], in experiment [12], in [13], in experiment [14] and in experiment [15] was inactive. Besides, the Potency entry in experiment [2], in experiment [3], in experiment [4], in experiment [5] and in experiment [17] was “inactive” throughout.
Consider `COC1=CC(=O)O[C@@H](/C=C/c2ccccc2)C1`, for which the Potency entry in experiment [1], in experiment [2], in experiment [3], in experiment [4], in experiment [5] and in experiment [17] was “inactive” throughout. Besides, the compound was called inactive in [6], in experiment [7], in experiment [20], in experiment [8], in experiment [9] and in experiment [10]. For the same compound, the outcome in experiment [11], in experiment [12], in experiment [13], in experiment [14] and in [15] was inactive.
Turning to `CCC(C(N)=O)N1CCCC1=O` (stereo unspecified), the compound was called inactive in [19], in [6], in [7], in experiment [20], in [8] and in [9]. The call in experiment [10], in experiment [11], in [13], in experiment [14], in [15] and in experiment [16] was inactive. Also, the Potency entry in experiment [2], in [3], in experiment [4] and in [5] was “inactive” in each case.
